From PubChem BioAssay (NCI)
Compounds without any hit were thinned out: in the full panel of roughly 83,000, 20% have a hit.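 For each line, cells grew in 96-well plates with the test compound present at a single concentration for 48 hours.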 The source made the active and inactive calls. The calls were made as follows: active = growth percent below 10; inactive = the rest.

tested on: MCF7 breast; test: NCI-60 one-dose screen, 48 h (100 = growth as untreated, 0 = no growth, -100 = all killed); conditions: 10 µM unless noted

Q: How did the growth turn out when S=c1sc2ccccc2n1CN1CCCCC1 was run?
A: Its growth is 115% (inactive).

Q: Which growth does the source give for CSc1[nH]c(=O)ncc1F here?
A: Its growth is 96% (inactive).

Q: Which growth does the source give for COc1ccc(-c2cc(-c3cc(-c4ccc(OC)cc4)nc(N)n3)nc(N)n2)cc1 here?
A: Its growth is 91.2% (inactive).

Q: Cc1cc(N)c(S(=O)(=O)O)c(N)c1 was tested. Which growth did it give?
A: Its growth is 105% (inactive).

Q: Which growth does the source give for COc1ccccc1NC(=O)C1=C(C)NC(C)=C(C(=O)Nc2ccccc2OC)C1c1cccc([N+](=O)[O-])c1 here?
A: The growth was 47.8% (inactive).

Q: Which growth does the source give for C=CCNc1nnc(C)s1 here?
A: Its growth is 102% (inactive).

Q: For COC(=O)C(C)Oc1ccc(OC#N)cc1 (configuration not stated), which growth is on record?
A: Its growth is 98% (inactive).

Q: How did the growth turn out when CCc1nn(Cc2ccccc2)c2nc(C)c(CCc3ccccc3)c(Cl)c12 was run?
A: Its growth is 82.7% (inactive).

Q: How did the growth turn out when c1c(-c2cc(C3CC3)[nH]n2)n[nH]c1C1CC1 was run?
A: Its growth is 92.8% (inactive).

Q: How did the growth turn out when O=C(CCNNC(=O)c1ccncc1)NCc1ccccc1 was run?
A: The growth was 89.9% (inactive).

Q: CC(=O)Nc1cccc(Cl)c1C was tested. Which growth did it give?
A: Its growth is 105% (inactive).

Q: For CC(=O)C1CCCCC1, which growth is on record?
A: The growth was 97.9% (inactive).

Q: With CCOC(=O)/C(C#N)=C/c1cccc(C)c1 as the compound, how does the growth read?
A: The growth was 91.3% (inactive).

Q: CC(C(=O)O)(C1CCCCC1)C1(O)CCCCC1 (configuration not stated) was tested. Which growth did it give?
A: The growth was 105% (inactive).

Q: With CN(C)c1ccc2oc(=O)c3ccccc3c2c1 as the compound, how does the growth read?
A: Its growth is 72.9% (inactive).

Q: O=C(OCC(O)C1OC(c2ccccc2)OC(COC(=O)c2ccccc2)C1O)c1ccccc1 (configuration not stated) was tested. Which growth did it give?
A: Its growth is 91.1% (inactive).

Q: O=C(O)c1ccc(S(=O)(=O)O)cc1 was tested. Which growth did it give?
A: Its growth is 96.2% (inactive).

Q: OC1CCCc2ccccc21 (configuration not stated) was tested. Which growth did it give?
A: The growth was 94.1% (inactive).

Q: With CCCCCCCCCCCCCC(=O)Oc1ccc[nH]c1=O as the compound, how does the growth read?
A: The growth was 95.8% (inactive).

Q: COc1cc2c(cc1OC)[C@H](C(=O)O)[C@@H](c1ccc(OC(C)C)c(OC)c1)N(C)C2=O was tested. Which growth did it give?
A: Its growth is 108% (inactive).

Q: With COC(=O)Nc1nc2ccc(C(=O)c3ccc(F)cc3)cc2[nH]1 as the compound, how does the growth read?
A: The growth was 15.6% (inactive).

Q: Nc1ccccc1SC(CC(=O)c1ccccc1)c1c(Cl)cccc1Cl (configuration not stated) was tested. Which growth did it give?
A: Its growth is 14.8% (inactive).

Q: How did the growth turn out when CC1=CC(=O)c2ccccc2C1=O was run?
A: The growth was 100% (inactive).

Q: How did the growth turn out when O=C(Nc1ccccc1)OCCc1ccccc1 was run?
A: The growth was 93.7% (inactive).

Q: With COc1ccccc1N1CCN(C(=S)Nc2ccccc2)CC1 as the compound, how does the growth read?
A: The growth was 99.5% (inactive).

Q: Which growth does the source give for O=C1OC(c2ccc(F)cc2)CC1CN1CCOCC1 (configuration not stated) here?
A: Its growth is 97.6% (inactive).

Q: For CCCNC(=O)c1ccc(S(N)(=O)=O)cc1, which growth is on record?
A: Its growth is 95% (inactive).

Q: COC(=O)CCCCC1=CCC2C(=O)C=C(O)C2C1 (configuration not stated) was tested. Which growth did it give?
A: Its growth is 94.9% (inactive).

Q: Which growth does the source give for CCOC(=O)CCCS(C)(=O)=O here?
A: Its growth is 92.6% (inactive).

Q: How did the growth turn out when Nc1ccc(NC(=O)c2cccc(N)c2)cc1 was run?
A: Its growth is 105% (inactive).

Q: For CCOC(=O)c1cc(/C=C/c2ccc(Cl)cc2Cl)on1, which growth is on record?
A: The growth was 0.711% (active).

Q: With O=[N+]([O-])c1ccccc1S(=O)c1ccccc1[N+](=O)[O-] as the compound, how does the growth read?
A: The growth was 95.2% (inactive).

Q: Which growth does the source give for COc1cccc(Sc2ccc([N+](=O)[O-])c3no[n+]([O-])c23)c1 here?
A: Its growth is 39% (inactive).

Q: Which growth does the source give for O=C(NC1CCCCC1)OCc1c(COC(=O)NC2CCCCC2)c(-c2ccc(Cl)c(Cl)c2)n2c1CCC2 here?
A: The growth was 27.4% (inactive).

Q: With O=C1OC(=O)C2C1C1(Cl)C(Cl)=C(Cl)C2(Cl)C2C(=O)OC(=O)C21 (configuration not stated) as the compound, how does the growth read?
A: The growth was 95.8% (inactive).

Q: With c1ccc(Cc2ccccc2)cc1 as the compound, how does the growth read?
A: The growth was 113% (inactive).

Q: Which growth does the source give for COc1ccc2c(NCCCCCCCCNc3c4ccccc4nc4cc(OC)ccc34)c3ccccc3nc2c1 here?
A: Its growth is -100% (active).

Q: Which growth does the source give for CCCC(=O)c1cc(C)ccc1OC here?
A: Its growth is 103% (inactive).

tested on: HCT-116 colon; test: as above; conditions: 10 µM

Q: With S=c1sc2ccccc2n1CN1CCCCC1 as the compound, how does the growth read?
A: The growth was 102% (inactive).

Q: With CSc1[nH]c(=O)ncc1F as the compound, how does the growth read?
A: Its growth is 98.3% (inactive).

Q: COc1ccc(-c2cc(-c3cc(-c4ccc(OC)cc4)nc(N)n3)nc(N)n2)cc1 was tested. Which growth did it give?
A: Its growth is 103% (inactive).

Q: For Cc1cc(N)c(S(=O)(=O)O)c(N)c1, which growth is on record?
A: Its growth is 91.9% (inactive).

Q: With COc1ccccc1NC(=O)C1=C(C)NC(C)=C(C(=O)Nc2ccccc2OC)C1c1cccc([N+](=O)[O-])c1 as the compound, how does the growth read?
A: The growth was 44.9% (inactive).

Q: With C=CCNc1nnc(C)s1 as the compound, how does the growth read?
A: The growth was 104% (inactive).

Q: How did the growth turn out when COC(=O)C(C)Oc1ccc(OC#N)cc1 (configuration not stated) was run?
A: Its growth is 108% (inactive).

Q: CCc1nn(Cc2ccccc2)c2nc(C)c(CCc3ccccc3)c(Cl)c12 was tested. Which growth did it give?
A: The growth was 81.2% (inactive).

Q: With c1c(-c2cc(C3CC3)[nH]n2)n[nH]c1C1CC1 as the compound, how does the growth read?
A: The growth was 83.6% (inactive).

Q: O=C(CCNNC(=O)c1ccncc1)NCc1ccccc1 was tested. Which growth did it give?
A: Its growth is 105% (inactive).

Q: How did the growth turn out when CC(=O)Nc1cccc(Cl)c1C was run?
A: Its growth is 103% (inactive).

Q: How did the growth turn out when CC(=O)C1CCCCC1 was run?
A: The growth was 102% (inactive).

Q: How did the growth turn out when CCOC(=O)/C(C#N)=C/c1cccc(C)c1 was run?
A: Its growth is 95.9% (inactive).

Q: CC(C(=O)O)(C1CCCCC1)C1(O)CCCCC1 (configuration not stated) was tested. Which growth did it give?
A: Its growth is 104% (inactive).

Q: How did the growth turn out when CN(C)c1ccc2oc(=O)c3ccccc3c2c1 was run?
A: The growth was 83.2% (inactive).

Q: For O=C(OCC(O)C1OC(c2ccccc2)OC(COC(=O)c2ccccc2)C1O)c1ccccc1 (configuration not stated), which growth is on record?
A: Its growth is 109% (inactive).

Q: Which growth does the source give for O=C(O)c1ccc(S(=O)(=O)O)cc1 here?
A: The growth was 108% (inactive).

Q: With OC1CCCc2ccccc21 (configuration not stated) as the compound, how does the growth read?
A: The growth was 111% (inactive).

Q: Which growth does the source give for CCCCCCCCCCCCCC(=O)Oc1ccc[nH]c1=O here?
A: The growth was 94.6% (inactive).

Q: With COc1cc2c(cc1OC)[C@H](C(=O)O)[C@@H](c1ccc(OC(C)C)c(OC)c1)N(C)C2=O as the compound, how does the growth read?
A: Its growth is 101% (inactive).

Q: COC(=O)Nc1nc2ccc(C(=O)c3ccc(F)cc3)cc2[nH]1 was tested. Which growth did it give?
A: Its growth is 14.2% (inactive).

Q: Nc1ccccc1SC(CC(=O)c1ccccc1)c1c(Cl)cccc1Cl (configuration not stated) was tested. Which growth did it give?
A: Its growth is -29.7% (active).

Q: How did the growth turn out when CC1=CC(=O)c2ccccc2C1=O was run?
A: Its growth is 104% (inactive).

Q: With O=C(Nc1ccccc1)OCCc1ccccc1 as the compound, how does the growth read?
A: The growth was 109% (inactive).

Q: With COc1ccccc1N1CCN(C(=S)Nc2ccccc2)CC1 as the compound, how does the growth read?
A: The growth was 103% (inactive).

Q: For O=C1OC(c2ccc(F)cc2)CC1CN1CCOCC1 (configuration not stated), which growth is on record?
A: The growth was 92.5% (inactive).

Q: Which growth does the source give for CCCNC(=O)c1ccc(S(N)(=O)=O)cc1 here?
A: Its growth is 96.4% (inactive).

Q: COC(=O)CCCCC1=CCC2C(=O)C=C(O)C2C1 (configuration not stated) was tested. Which growth did it give?
A: The growth was 102% (inactive).

Q: How did the growth turn out when CCOC(=O)CCCS(C)(=O)=O was run?
A: The growth was 110% (inactive).

Q: Nc1ccc(NC(=O)c2cccc(N)c2)cc1 was tested. Which growth did it give?
A: The growth was 94.4% (inactive).

Q: CCN(CC)CCNc1ccc(CO)c2sc3ccccc3c(=O)c12 was tested. Which growth did it give?
A: The growth was 23.7% (inactive).

Q: Which growth does the source give for CCOC(=O)c1cc(/C=C/c2ccc(Cl)cc2Cl)on1 here?
A: The growth was -86.6% (active).

Q: For O=[N+]([O-])c1ccccc1S(=O)c1ccccc1[N+](=O)[O-], which growth is on record?
A: The growth was 51.8% (inactive).

Q: For COc1cccc(Sc2ccc([N+](=O)[O-])c3no[n+]([O-])c23)c1, which growth is on record?
A: The growth was -91.4% (active).

Q: For O=C(NC1CCCCC1)OCc1c(COC(=O)NC2CCCCC2)c(-c2ccc(Cl)c(Cl)c2)n2c1CCC2, which growth is on record?
A: Its growth is 15.5% (inactive).

Q: For O=C1OC(=O)C2C1C1(Cl)C(Cl)=C(Cl)C2(Cl)C2C(=O)OC(=O)C21 (configuration not stated), which growth is on record?
A: The growth was 102% (inactive).

Q: For c1ccc(Cc2ccccc2)cc1, which growth is on record?
A: The growth was 114% (inactive).

Q: How did the growth turn out when COc1ccc2c(NCCCCCCCCNc3c4ccccc4nc4cc(OC)ccc34)c3ccccc3nc2c1 was run?
A: The growth was -100% (active).

Q: Which growth does the source give for CCCC(=O)c1cc(C)ccc1OC here?
A: Its growth is 107% (inactive).
